Mcl1 Bid PPI: disrupts binding of human Mcl-1 to Bid peptide; Q07820; TR-FRET Mcl-1/Bid-Dy647 peptide binding, 1536-well; inhibition, % at 21.7 µM; 220,000 compounds, 0.97% hits;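 active = compounds that cut the binding signal by more than half at the single screening dose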;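 also: His-tagged Mcl-1 with europium anti-His antibody binding Bid BH3 peptide; 0% = Mcl-1 plus peptide wells and 100% = peptide-only wells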
14-3-3 Bad PPI: disrupts binding of bovine 14-3-3 zeta to phospho-Bad peptide; TR-FRET 14-3-3zeta/Dy647-pBad peptide displacement, 1 h; inhibition, % at 21.7 µM; 220,000 compounds, 0.71% hits; AID 781;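 active = inhibition above about 70%, limit read from the data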;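 also: 0% = full 14-3-3 plus peptide FRET controls and 100% = background without 14-3-3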
eIF4E 4G PPI: eIF4E/eIF4G interaction inhibition in translation initiation; TR-FRET eIF4E-eIF4GI(517-606) binding, 2 h; inhibition, % at 21.7 µM; 220,000 compounds, 0.37% hits; AID 782;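 also: 0% = full FRET control wells and 100% = background wells lacking eIF4GI fragment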
Target sequence (P63073 whole entry, looked up, the tested form may be a part): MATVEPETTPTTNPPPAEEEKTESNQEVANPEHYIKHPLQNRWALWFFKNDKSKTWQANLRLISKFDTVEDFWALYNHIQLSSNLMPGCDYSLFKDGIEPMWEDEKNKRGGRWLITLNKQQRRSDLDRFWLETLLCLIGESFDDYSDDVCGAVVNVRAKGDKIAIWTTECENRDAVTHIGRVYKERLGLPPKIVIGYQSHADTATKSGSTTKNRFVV
Target sequence (Q04637 whole entry, looked up, the tested form may be a part): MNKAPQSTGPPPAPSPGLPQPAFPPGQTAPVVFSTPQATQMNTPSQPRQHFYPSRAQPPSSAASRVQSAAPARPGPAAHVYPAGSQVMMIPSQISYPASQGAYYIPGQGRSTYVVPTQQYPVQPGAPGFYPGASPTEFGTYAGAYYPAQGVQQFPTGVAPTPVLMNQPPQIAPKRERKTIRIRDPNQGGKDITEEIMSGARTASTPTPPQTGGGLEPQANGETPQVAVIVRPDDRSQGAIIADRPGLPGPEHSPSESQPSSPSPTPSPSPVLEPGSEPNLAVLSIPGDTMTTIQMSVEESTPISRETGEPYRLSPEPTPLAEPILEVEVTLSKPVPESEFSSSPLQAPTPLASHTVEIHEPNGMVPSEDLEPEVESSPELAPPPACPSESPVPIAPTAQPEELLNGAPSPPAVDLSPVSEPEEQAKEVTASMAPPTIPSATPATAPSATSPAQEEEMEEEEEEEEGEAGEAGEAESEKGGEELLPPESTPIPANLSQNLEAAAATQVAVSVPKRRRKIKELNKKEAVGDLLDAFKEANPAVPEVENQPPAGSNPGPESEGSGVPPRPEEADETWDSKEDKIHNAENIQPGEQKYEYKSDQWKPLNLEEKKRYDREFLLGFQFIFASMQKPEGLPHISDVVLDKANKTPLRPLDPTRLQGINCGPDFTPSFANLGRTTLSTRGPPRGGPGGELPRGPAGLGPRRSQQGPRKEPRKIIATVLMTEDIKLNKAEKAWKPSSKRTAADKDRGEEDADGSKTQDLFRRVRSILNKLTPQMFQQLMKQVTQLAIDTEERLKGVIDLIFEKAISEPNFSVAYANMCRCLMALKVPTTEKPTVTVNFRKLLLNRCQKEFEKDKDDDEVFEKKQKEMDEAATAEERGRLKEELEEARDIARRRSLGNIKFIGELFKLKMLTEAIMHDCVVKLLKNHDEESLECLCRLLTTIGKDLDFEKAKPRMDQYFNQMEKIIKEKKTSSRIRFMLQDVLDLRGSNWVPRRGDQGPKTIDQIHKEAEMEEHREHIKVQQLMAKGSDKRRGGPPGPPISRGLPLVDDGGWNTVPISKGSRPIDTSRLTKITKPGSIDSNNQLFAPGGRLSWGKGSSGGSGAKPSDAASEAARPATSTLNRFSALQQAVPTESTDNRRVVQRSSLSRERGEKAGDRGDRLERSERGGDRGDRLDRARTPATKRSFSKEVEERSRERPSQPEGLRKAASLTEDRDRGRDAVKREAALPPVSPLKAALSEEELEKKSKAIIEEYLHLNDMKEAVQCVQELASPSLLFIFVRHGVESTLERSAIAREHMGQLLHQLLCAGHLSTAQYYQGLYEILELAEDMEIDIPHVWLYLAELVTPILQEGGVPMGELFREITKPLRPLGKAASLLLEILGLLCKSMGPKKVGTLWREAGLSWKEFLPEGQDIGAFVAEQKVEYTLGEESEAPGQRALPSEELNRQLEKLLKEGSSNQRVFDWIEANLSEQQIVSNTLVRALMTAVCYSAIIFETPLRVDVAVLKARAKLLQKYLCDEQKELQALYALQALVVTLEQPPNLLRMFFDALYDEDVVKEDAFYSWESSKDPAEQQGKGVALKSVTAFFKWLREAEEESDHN
Mcl1 Noxa PPI: Mcl-1/Noxa interaction inhibition | inhibition, % at 21.7 µM | AID 1022 | Q07820 | 220,000 compounds, 1.5% hits | TR-FRET Mcl-1/Noxa peptide binding, 2 h;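 active = compounds that cut the protein-peptide binding signal by more than 50% relative to plate controls in a single-dose test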;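 also: His-tagged Mcl-1 with rhodamine Noxa BH3 peptide and terbium anti-His antibody; 0% = Mcl-1 plus Noxa peptide wells and 100% = peptide-only wells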
Bim-Mcl-1: human Bim-Mcl-1 interaction inhibition; Bead-based flow cytometry, Bim peptide-Mcl-1 binding; inhibition, % at 10 µM; 190,000 compounds, 0.1% hits; AID 1009; in the data active = inhibition above about 40%;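 also: 0% = no compound tracer wells and 100% = peptide blocker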
NCF1 inh: inhibitors of human p47phox binding; 220,000 compounds, 0.53% hits; P14598; inhibition, % at 24.7 µM; p47phox/p22phox peptide binding, fluorescence polarization, 2 h;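 also: 0% = p47phox with labelled peptide and 100% = labelled peptide alone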
The depositor's hits bear a star; nt = no result given; [ ] = another dose, or the depositor's remark. Compounds with a hit are over-represented: about 3.3% of the library has one in this group of screens.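 The calls were made as follows, unless noted: active = inhibition above about 30% (limit read from the data); inactive = the rest.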

SMILES | Mcl1 Bid PPI | 14-3-3 Bad PPI | eIF4E 4G PPI | Mcl1 Noxa PPI | Bim-Mcl-1 | NCF1 inh
CC(=O)NN1C(=O)/C(=C\c2ccc(O)cc2)SC1=S | -66 | -13 | 2 | -16 | 0 | -158
O=C(CN1CCN(C(=O)c2cccc(F)c2)CC1)NC1CCCCC1 | 21 | 75* | 7 | 5 | -1 | -2
O=C(CCc1nnc(C2(c3ccc(Cl)cc3)CCC2)o1)NCCCn1cccn1 | -7 | -5 | 2 | 1 | -3 | 5
O=C(Nc1ccccn1)c1cccc(S(=O)(=O)N2CCOCC2)c1 | -2 | -18 | -2 | 6 | 0 | 1
CN(C)C(=O)c1nc2ccccc2s1 | -19 | 1 | 5 | 14 | -2 | 2
CCOc1ccc(NC(=O)Cn2sc3nc(C)cc(C)c3c2=O)cc1 | -117 | 6 | 17 | 51* | nt | 40*
CCCCN=C1NN=C(c2cc3ccccc3o2)CS1 | -45 | -8 | -9 | 70* | -1 | -45
O=C(COc1ccc(Br)cc1Cl)c1ccc[nH]1 | -1 | 1 | 4 | 15 | -3 | -1
Cc1ccc(COc2cccc3c2CCN(Cc2ccc(F)cc2)C3=O)cc1 | 54* | 4 | 5 | 12 | -3 | -18
CC1=NOC(=O)/C1=C\c1ccc(-c2ccc(Br)cc2C(=O)O)o1 | -115 | 9 | -3 | 16 | 0 | -10
NC1=NC(c2ccc(F)cc2)n2c(nc3ccccc32)N1 (centres undefined) | -8 | 0 | -1 | 1 | -7 | -9
C/C=C\C=C/C(=O)Nc1cccc(C2=NOC3(C2)C[C@H](C(N)=O)N(C(=O)c2ccc(OC)cc2)C3)c1 (some centres undefined) | 27 | -4 | -3 | 63* | nt | 1
O=C(Nc1ccccc1)C1=C[C@@H](c2ccc(Br)cc2)C[C@@H](OCCCCO)O1 | -4 | 3 | -2 | -6 | -3 | -43
OCCCN=c1cc(-c2ccccc2)oc2ccc(Cl)cc12 | -19 | 193*[fluorescence artefact?] | 11 | 8 | 0 | -6
Cc1ccc(C#N)c(SCC(=O)Nc2nccs2)n1 | -32 | -5 | -3 | -1 | 2 | -17
O=C(Nc1ccc(F)cc1)Nc1csc2ccccc12 | -25 | 0 | 1 | 19 | nt | -11
CCn1c(=S)[nH]c2scc(-c3cccs3)c2c1=O | -51 | -3 | -6 | 13 | -6 | 2
O=C(O)c1ccccc1/C=N/NC(=O)c1cc(-c2ccco2)nc2ccccc12 | 27 | 70 | 45* | 99* | nt | -15
Fc1ccc(N/N=C/c2ccncc2)c(F)c1 | -63 | -2 | 3 | 28 | -10 | -1
CCCN1C(=O)/C(=C\C=C2\N(CC)c3ccccc3C2(C)C)SC1=S | -15 | -4 | 1 | -14 | -6 | -240
COc1ccc(NC(=O)/C(Cl)=C(/Cl)S(=O)Cc2ccc(Cl)cc2)cn1 (centres undefined) | 36 | -4 | -1 | 53* | -9 | -15
O=C(NCc1ccco1)c1cccc(Nc2nc3ccc(Br)cc3[nH]2)c1 | 0 | -7 | -11 | 24 | -6 | -2
CC(C)Cn1c(N)c(C(=O)COC(=O)c2ccccc2Cl)c(=O)n(C)c1=O | -9 | 0 | -2 | 61* | 0 | 0
COc1ccc(C)c2sc(=NC(=O)c3ccccc3)n(C)c12 | 0 | 2 | 3 | -5 | 0 | 45*
CCc1nc(N2CCN(Cc3ccc4c(c3)OCO4)CC2)c2oc3ccccc3c2n1 | -4 | 80* | 8 | 27 | -1 | -8
SMILES | Mcl1 Bid PPI | 14-3-3 Bad PPI | eIF4E 4G PPI | Mcl1 Noxa PPI | Bim-Mcl-1 | NCF1 inh
COC(=O)c1ccc(Sc2ccccn2)c([N+](=O)[O-])c1 | 55* | -8 | 0 | -2 | -5 | 1
COC(=O)c1ccccc1NC(=O)COC(=O)/C=C/c1ccco1 | 95* | 6 | 6 | 9 | -2 | -1
CC(C)(C)C(=O)O/N=C(\N)c1ccc(-c2csnn2)cc1 | -4 | -2 | 0 | 2 | nt | -22
CCOC(=O)N/N=C(\CCC(=O)O)c1cccs1 | 6 | -5 | -4 | 9 | nt | -4
Cc1ccc(C23CC4CC(CC(C(=O)N5CCOCC5)(C4)C2)C3)cc1 | 58* | -4 | 5 | 22 | -3 | -15
COc1ccc(N=Cc2cc(Cc3ccccc3Cl)cc([N+](=O)[O-])c2O)cc1OC | -1 | 22 | 22 | 61* | -1 | -228
CCOc1ccc(Nc2nc(N)nc(CSC(=S)N3CCOCC3)n2)cc1 | -16 | -7 | 7 | 14 | nt | 125*
Cc1cc(NC(=O)Cc2c(F)cccc2Cl)no1 | -11 | -2 | 2 | -12 | 0 | -5
O=C(Nc1ccccc1Cl)c1ccc(-c2ccccn2)s1 | -6 | -1 | -1 | 8 | nt | -8
COc1cc(/C=N/n2cc(-c3ccccc3)[nH]c2=S)cc(OC)c1O | -17 | 1 | -1 | 41 | nt | -26
Cc1cc(O)c(/C=N/Nc2ccc(Cl)cc2)c(=O)o1 | -55 | -1 | 7 | 8 | -4 | -27
CCOc1ccccc1CNC(=O)c1nn(CC)cc1[N+](=O)[O-] | -7 | -8 | -6 | 13 | -1 | -20
Cc1cc(N/N=C/c2ccc(O)c(C)c2O)nc(-c2ccccc2O)n1 | 75* | 26 | -2 | 89* | -2 | -5
C/C(=N/NC(=O)CNC(=O)c1cccnc1)c1ccc([N+](=O)[O-])cc1 | 3 | 2 | -1 | 73* | 2 | -4
CC(C)CC(=O)c1c[nH]c(C(=O)N2CCN(Cc3ccccc3)CC2)c1 | -27 | -7 | 0 | 11 | 0 | -6
Cc1cc(C2N=C(N)Nc3nc4ccccc4n32)c(C)n1-c1ccccc1Cl (centres undefined) | -23 | 14 | 2 | -25 | 1 | 41*
O=C(CSc1n[nH]c(=O)[nH]c1=O)Nc1cccc(S(=O)(=O)N2CCOCC2)c1 | -40 | -11 | -2 | -1 | 1 | 1
O=c1c2ccccc2sn1-c1ccccc1 | -58 | -39 | 54* | 25 | -11 | 60*
CC(CN1CCN(C)CC1)OC(=O)c1ccccc1Cl (centres undefined) | -37 | 85* | 13 | 7 | 0 | 3
C/C(=N\NC(=O)Cn1nc(C)c([N+](=O)[O-])c1C)c1ccc(Cl)s1 | -21 | 1 | 3 | 21 | nt | -3
CCOC(=O)c1cccc(Nc2nc(C)cc(C)n2)c1 | 10 | 71* | 0 | 3 | -1 | -6
COc1ccc(C(=O)Nc2nnc(Cc3cccs3)s2)cc1OC | -12 | 2 | -5 | -6 | -4 | -17

Assay outcomes (PubChem BioAssay)
